BAZ2B inh = blocks human BAZ2B. AlphaScreen BAZ2B-H3K14Ac peptide displacement. Potency, µM (titrated, usually from 114 µM), for the others: top-dose activity change, negative = inhibition, actives largely listed as inhibitors. Q9UIF8. AID 504333. 4.4% of 360,000 active; further: potency means the concentration at half of the fitted maximal effect; on the % scale 0 is the no-effect control and ±100 the full control effect; nearly all actives have a fitted effect of over 60% in size
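AlphaScreen displacement of biotin-H3(5-23)K14Ac peptide (50 nM final) from BAZ2B (50 nM final) in PBS pH 7.4, 0.01% Tween-20; complex preformed 30 min RT, then compounds (top 110 uM) 30 min RT, beads 20 min dark.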
JMJD2E inh = JMJD2E (human) inhibition | Potency, µM (highest dose often 57.1 µM), inactives show at the highest dose activity change, negative = inhibition, actives largely listed as inhibitors | JMJD2E catalytic domain, FDH-coupled NADH fluorescence (FDH is formaldehyde dehydrogenase) | 1.6% of 230,000 active | B2RXH2 | AID 2147; active means well fitted inhibition curve with a large enough effect, not every such curve was filed as active; inconclusive means small, poorly fitted or top-dose-only effect, or another doubt; inactive means no such curve, though single readings can be large or run the other way;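 further: potency means the concentration at half of the fitted maximal effect; 0% = wells with enzyme and -100% = buffer wells without enzyme; nearly all actives have a fitted effect of over 50% in size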
JMJD2A Tudor = inhibitors of human JMJD2A Tudor domain. 4.4% of 390,000 active. AID 504339. O75164. AlphaScreen JMJD2A-Tudor / H3K4me3 peptide binding. Potency, µM (series often up to 114 µM), for the others: top-dose activity change, negative = inhibition, most hits filed as inhibitors; further: potency means the concentration at half of the fitted maximal effect; on the % scale 0 is the no-effect control and ±100 the full control effect; nearly all actives have a fitted effect of over 50% in size
HP1b chromo inh = HP1-beta chromodomain-methylated histone interaction inhibition | P83916 | AlphaScreen HP1-beta / biotin-H3K9me3 peptide binding | Potency, µM (highest dose often 114 µM), inactives show at the top dose activity change, negative = inhibition, most hits filed as inhibitors | 0.56% of 390,000 active; further: potency means the concentration at half of the fitted maximal effect; nearly all actives have a fitted effect of over 70% in size
Target sequence (P83916 whole entry, looked up): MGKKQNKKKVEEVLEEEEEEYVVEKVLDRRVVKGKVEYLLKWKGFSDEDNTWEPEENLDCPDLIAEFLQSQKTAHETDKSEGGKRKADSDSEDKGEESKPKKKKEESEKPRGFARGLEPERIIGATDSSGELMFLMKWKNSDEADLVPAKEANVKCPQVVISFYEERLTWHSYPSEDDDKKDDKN
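AlphaScreen: HP1-beta (50 nM) preformed 30 min with biotin-H3(1-18)K9me3 peptide (50 nM) in PBS pH 7.4, 0.01% Tween-20. Compound added for 30 min at RT, then streptavidin donor/nickel chelate acceptor beads (10 ug/mL) for 30 min.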
L3MBTL1 inh = inhibitors of human L3MBTL1. Potency, µM (series often up to 57.1 µM), inactives show at the highest dose activity, negative = inhibition, usual class: inhibitors. 0.66% of 230,000 active. AlphaScreen L3MBTL1–H3K9me1 peptide binding; further: potency means the concentration at half of the fitted maximal effect; on the % scale 0 is the no-effect control and ±100 the full control effect; nearly all actives have a fitted effect of over 60% in size
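L3MBTL1 (50 nM) pre-complexed 30 min with biotinylated H3(1-15)K9me1 peptide (75 nM), then compounds added for 30 min at room temperature; AlphaScreen streptavidin donor/nickel chelate acceptor beads (10 ug/mL final) read after 30 min dark incubation.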
PI5P4K alpha inh = inhibitors of human PI5P4K alpha | P48426 | PI5P4Kalpha enzyme, ADP-Glo luminescence, 60 min; hits give low values | max response, % | 1.2% of 330,000 active; active means max response of -50% or lower; inconclusive means between -30% and -50%; inactive means -30% or higher; further: value at the top dose of about 77 µM; on the % scale 0 is the no-effect control and ±100 the full control effect
Target sequence (P48426 whole entry, looked up): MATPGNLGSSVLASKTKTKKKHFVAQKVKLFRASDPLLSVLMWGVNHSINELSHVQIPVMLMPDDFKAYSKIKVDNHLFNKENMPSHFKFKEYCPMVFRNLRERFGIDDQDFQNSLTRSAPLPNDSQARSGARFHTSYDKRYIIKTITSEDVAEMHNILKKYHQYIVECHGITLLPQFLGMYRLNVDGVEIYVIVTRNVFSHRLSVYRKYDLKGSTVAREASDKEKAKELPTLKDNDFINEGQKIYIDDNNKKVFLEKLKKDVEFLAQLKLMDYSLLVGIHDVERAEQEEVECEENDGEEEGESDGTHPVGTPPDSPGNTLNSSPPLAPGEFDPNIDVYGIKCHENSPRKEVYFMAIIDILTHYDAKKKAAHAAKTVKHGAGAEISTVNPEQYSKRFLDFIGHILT
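Controls without substrate or without enzyme flank wells where PI5P4Kalpha converts substrate using 5 microM ATP (final). Incubation lasts 60 minutes at room temperature; ADP formed is read by ADP-Glo luminescence.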
The depositor's hits bear a star; [ ] = another dose, or the depositor's remark. Rows were chosen to be rich in hits. Some 5.7% of all compounds tested hit in one or more screens of this group. Unless noted, the call rests on the fitted dose curve; in most records, active means well fitted inhibition curve with a large enough effect; inconclusive means small, poorly fitted or top-dose-only effect; inactive means no such curve, though single readings can be large or run the other way.

What do the screens show for `N#Cc1nc(NCCCCO)nc(Nc2ccccc2)n1`?
JMJD2A Tudor: -9.0%

Results for O=C(Cn1nc(-c2ccc(Cl)cc2)ccc1=O)NCC1CCCO1 (stereo unspecified) ?
BAZ2B inh: 11.9%; JMJD2E inh: -15.4%; JMJD2A Tudor: -16.3%; HP1b chromo inh: 5.6%; L3MBTL1 inh: 6.0%; PI5P4K alpha inh: 1.5

What do the screens show for `COc1ccc(Nc2nc(-c3c(C)nc4ncccn34)cs2)cc1`?
BAZ2B inh: inconclusive; JMJD2E inh: -9.3%; JMJD2A Tudor: inconclusive; HP1b chromo inh: -1.0%; L3MBTL1 inh: inconclusive; PI5P4K alpha inh: -2.5

Results for CCOc1ccc(-n2c(SCC(=O)Nc3ccc4c(c3)OCCO4)nc3c([nH]c4ccccc43)c2=O)cc1 ?
BAZ2B inh: 27.8%; JMJD2A Tudor: -20.6%; HP1b chromo inh: 42.9%[57 µM]

How did COc1ccc(N(C)C(=O)NCc2noc3ccc(C)cc23)c(OC)c1 do in these assays?
BAZ2B inh: -25.8%; JMJD2A Tudor: 6.2%; HP1b chromo inh: 56.2%

How did COc1ccc(C2NC(=S)NC3=C2CCCC3=C2SCCS2)cc1 (stereo unspecified) do in these assays?
BAZ2B inh: 31.6µM*; JMJD2E inh: -8.1%; JMJD2A Tudor: -27.1%; HP1b chromo inh: -5.2%; L3MBTL1 inh: -2.5%; PI5P4K alpha inh: -18.2

What do the screens show for `COc1ccc(CNC(=O)Cc2c(C)c3c(cc(C)c4c(C)c(C)oc43)oc2=O)cc1`?
BAZ2B inh: 0.0%; JMJD2A Tudor: -13.8%; HP1b chromo inh: 46.0%

What do the screens show for `O=C(CSc1nc(-c2cccs2)nc2cc(=O)[nH]n12)Nc1ccc(F)cc1`?
BAZ2B inh: -4.3%; JMJD2A Tudor: -16.6%; HP1b chromo inh: 21.0%

Results for Cn1cc(CN2CCN(c3ncccn3)CC2)c(-c2cccc(Cl)c2)n1 ?
BAZ2B inh: -4.7%; JMJD2E inh: 5.3%; JMJD2A Tudor: -3.6%; HP1b chromo inh: 16.0%; L3MBTL1 inh: -5.9%; PI5P4K alpha inh: 4.8

How did O=C(OCC(=O)c1ccc(Cl)s1)c1ccccn1 do in these assays?
BAZ2B inh: 56.2µM*; JMJD2E inh: 4.2%; JMJD2A Tudor: 31.6µM*; HP1b chromo inh: 16.7%; L3MBTL1 inh: inconclusive; PI5P4K alpha inh: -14.8

What do the screens show for `CC(=O)Oc1ccc2c(=O)c(-c3ccccc3)coc2c1`?
BAZ2B inh: -22.7%; JMJD2E inh: inconclusive; JMJD2A Tudor: -9.3%; HP1b chromo inh: 0.2%; L3MBTL1 inh: 4.6%; PI5P4K alpha inh: -12.2

Results for COc1ccc(CNC(=O)CCCC(=O)Nc2cccc(Br)c2)cc1 ?
BAZ2B inh: -16.2%; JMJD2A Tudor: -5.0%; HP1b chromo inh: 45.0%; L3MBTL1 inh: -3.6%; PI5P4K alpha inh: -4.3

What do the screens show for `CCN=c1scc(-c2ccccc2)n1/N=C/c1ccccn1`?
BAZ2B inh: 14.1µM*; JMJD2E inh: 0.6%; JMJD2A Tudor: 28.2µM*; HP1b chromo inh: inconclusive; L3MBTL1 inh: -20.5%; PI5P4K alpha inh: 1.5

How did COc1ccc2[nH]c3c(=O)n(CCCCC(=O)NCCN4CCCC4)c(=S)[nH]c3c2c1 do in these assays?
BAZ2B inh: -31.1%; JMJD2E inh: inconclusive; JMJD2A Tudor: 5.62µM*; HP1b chromo inh: inconclusive

What do the screens show for `N#CCC(=O)N1CC2(CC(c3cccc(NC(=O)COc4ccc(Cl)cc4)c3)=NO2)C[C@@H]1C(N)=O` (stereo partly specified)?
BAZ2B inh: -9.8%; JMJD2E inh: 4.1%; JMJD2A Tudor: -9.1%; HP1b chromo inh: 22.7%; PI5P4K alpha inh: -1.6

Results for Cc1ccc(S(=O)(=O)N2CCN(Cc3cc(C(C)(C)C)ccc3O)CC2)cc1 ?
BAZ2B inh: -24.9%; JMJD2A Tudor: inconclusive; HP1b chromo inh: 24.5%; L3MBTL1 inh: -8.4%; PI5P4K alpha inh: -1.6

How did CCN1CCN(CC(=O)Nc2c(OC)cccc2OC)CC1 do in these assays?
BAZ2B inh: 17.8µM*; JMJD2A Tudor: 5.01µM*; HP1b chromo inh: 44.7µM*; PI5P4K alpha inh: 8.1

Results for O=C1NC[C@@H](Cc2ccc(O)cc2)N(CCc2cc(C(F)(F)F)cc(C(F)(F)F)c2)C1=O ?
PI5P4K alpha inh: -68.3*

How did CCN(CC)S(=O)(=O)c1ccc(C(=O)NCc2n[nH]c(=S)n2Cc2ccccc2)cc1 do in these assays?
BAZ2B inh: -4.9%; JMJD2E inh: -18.4%; JMJD2A Tudor: 28.2µM*; HP1b chromo inh: 21.0%; L3MBTL1 inh: 3.1%

Results for Cc1cccc(OCC(=O)OCc2cc(=O)n3nc(-c4cccs4)sc3n2)c1 ?
BAZ2B inh: -15.3%; JMJD2A Tudor: -31.7%; HP1b chromo inh: 28.5%

What do the screens show for `O=C(NCCN1CCCCC1)c1ccc(Cn2c(SCc3ccc(F)cc3)nc3cccnc32)cc1`?
BAZ2B inh: -11.5%; JMJD2A Tudor: -24.0%; HP1b chromo inh: 17.5%

Results for Cc1ccc(-c2nc3ccccc3[nH]2)cc1NC(=O)/C=C/c1ccco1 ?
BAZ2B inh: 50.1µM*; JMJD2E inh: inconclusive; JMJD2A Tudor: inconclusive; HP1b chromo inh: -21.1%; L3MBTL1 inh: inconclusive

Results for c1ccc(-c2nn[nH]n2)cc1 ?
BAZ2B inh: -19.0%; JMJD2E inh: 5.7%; JMJD2A Tudor: -24.9%; HP1b chromo inh: 13.8%; L3MBTL1 inh: 5.8%; PI5P4K alpha inh: 2.4

Results for COc1ccc(-n2c(SCC(=O)Nc3ccc(C(=O)O)cc3)nnc2-c2ccccc2)cc1OC ?
BAZ2B inh: 56.2µM*; JMJD2A Tudor: -18.4%; HP1b chromo inh: 47.1%; PI5P4K alpha inh: inconclusive

How did CCCCNC(=O)CSc1nc2cc3c(cc2c(=O)n1CCCC(=O)NCc1ccc2c(c1)OCO2)OCO3 do in these assays?
BAZ2B inh: 0.0%; JMJD2A Tudor: -0.7%; HP1b chromo inh: 22.5%

Results for Cc1ccccc1OCCC(=O)Nc1ccccc1C(=O)NC1CC1 ?
BAZ2B inh: 0.7%; JMJD2A Tudor: -6.5%; HP1b chromo inh: 3.1%; L3MBTL1 inh: 1.3%; PI5P4K alpha inh: 1.1

What do the screens show for `NC(=S)c1csc(CCNC(=O)c2ccccc2)n1`?
PI5P4K alpha inh: -4.2

What do the screens show for `CCCCNC(=O)C1CCN(Cc2ccc(OCc3ccccc3)cc2)CC1`?
BAZ2B inh: inconclusive; JMJD2E inh: -14.8%; JMJD2A Tudor: 3.55µM*; HP1b chromo inh: inconclusive; L3MBTL1 inh: 46.9%; PI5P4K alpha inh: 0.3

How did COc1ccc2c(c1)c(=O)oc1cc3oc(C)c(C)c3cc12 do in these assays?
BAZ2B inh: 56.2µM*; JMJD2E inh: 3.0%

What do the screens show for `CCOc1ccc(N2C(=O)C3Sc4[nH]c(=O)sc4C(/C=C/c4ccccc4)C3C2=O)cc1` (stereo unspecified)?
BAZ2B inh: 44.7µM*; JMJD2E inh: -8.4%; JMJD2A Tudor: 39.8µM*; HP1b chromo inh: inconclusive; L3MBTL1 inh: -19.3%; PI5P4K alpha inh: -25.2

Results for CN1/C(=C\C=N\O)C(C)(C)c2ccccc21 ?
BAZ2B inh: -15.2%; JMJD2E inh: -6.5%; JMJD2A Tudor: -6.2%; HP1b chromo inh: 29.1%; L3MBTL1 inh: -4.3%; PI5P4K alpha inh: 5.1

How did COc1ccc(OC)c(/C=C2\SC(=S)N(NS(=O)(=O)c3ccccc3)C2=O)c1 do in these assays?
BAZ2B inh: 39.8µM*; JMJD2A Tudor: inconclusive; HP1b chromo inh: -2.7%; PI5P4K alpha inh: inconclusive
